Reference: PubChem BioAssay (NCI)
This is part of a sample that, as a whole, favours compounds with a hit. Of some 83,000 tested, about 20% had one in any assay.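 Negative percent growth values reflect cell death: -40 means 40% of the cells present at the start died, and -100 means all died.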 Values without a mark were called inactive. Calls of active or inactive are those of the source. How the source made its calls: active means growth percent below 10; inactive means the rest.

These molecules were tested on COLO 205 colon (assay: NCI-60 one-dose screen, 48 h (100 = growth as untreated, 0 = no growth, -100 = all killed)). Conditions: 10 µM unless noted.
With CC[C@H](C)[C@H](NC(=O)c1ccccn1)C(=O)N(C)[C@H](C[C@@H](OC(C)=O)c1nc(C(=O)N[C@@H](Cc2ccccc2)C[C@H](C)C(=O)OC)cs1)C(C)C the growth was -21.2% (active).
O=[N+]([O-])c1cnc[nH]1 gave a growth of 119%.
For CC(=O)O[C@H]1CC[C@]2(C)[C@H]3CC[C@]4(C)[C@@H](OC(C)=O)CC[C@H]4[C@@H]3[C@@H](C)[C@]2(O)C1, the growth was 104%.
CCN(CC)CCOC(=O)C(OC(C)C)(c1ccccc1)c1ccccc1 showed a growth of 98%.
For O=C1NC(=O)C(=Cc2cccn2CCCCCn2c3ccccc3c(=O)c3ccccc32)C(=O)N1, the growth was 114%.
COc1ccc(Nc2ccc([N+](=O)[O-])cc2[N+](=O)[O-])cc1CN(CCCl)CCCl showed a growth of 38%.
CCCC[C@H](NC(=O)[C@H]1CCCCN1C)C(=O)N(C)[C@H](C[C@@H](OC(C)=O)c1nc(C(=O)N[C@@H](Cc2ccccc2)C[C@H](C)C(=O)OCC)cs1)C(C)C was tested, and the growth was -69.9% (active).
Nc1c(F)cc(-c2nc3cc(F)ccc3[se]2)cc1F gave a growth of 13.4%.
For COC(=O)[C@H](Cc1ccccc1)NC(=O)c1csc([C@@H](C[C@H](C(C)C)N(C)C(=O)[C@@H](NC(=O)[C@H]2CCCCN2C)C2CC2)OC(C)=O)n1, the growth was -66.6% (active).
COC(=O)[C@@H](C)C[C@H](Cc1ccccc1)NC(=O)c1nc([C@@H](C[C@H](C(C)C)N(C)C(=O)[C@@H](NC(=O)[C@H]2CC(=O)CCN2C)C(C)C)OC(C)=O)sc1C(C)C was tested, and the growth was -39.9% (active).
With CC(C)=CCC[C@H](C(=O)O)[C@@H]1CC[C@]2(C)C3=C(CC[C@@]12C)[C@@]1(C)CC[C@H](O)C(C)(C)[C@@H]1CC3 the growth was 120%.
Work on C=CC[PH+](c1ccccc1)c1ccccc1.C=CC[PH+](c1ccccc1)c1ccccc1.[Cl][Pt][Cl] yielded a growth of 22.2%.
With CN1CCC(O)(c2ccc(F)cc2)C(C(=O)c2ccc(F)cc2)C1 (configuration not stated) the growth was 115%.
For COc1ccc2c(c1)c(-c1nc(-c3c[nH]c4ncccc34)cs1)cn2CCN1CCOCC1, the growth was 61.6%.
With COC(=O)[C@@H](C)C[C@H](Cc1ccccc1)NC(=O)c1csc([C@@H](C[C@H](C(C)C)N(C)C(=O)[C@@H](NC(=O)[C@H]2CCCCN2C)C(C(F)(F)F)C(F)(F)F)OC(C)=O)n1 the growth was -50.6% (active).
CN1CC(=O)N(O)C1(C)c1cccnc1 (configuration not stated) gave a growth of 111%.
With COc1cc(/C=C/[N+](=O)[O-])cc(OC)c1 the growth was -49.4% (active).
With CC12CCC3C(CCC4Cc5[nH]c6ccccc6c5CC43C)C1CCC2O (configuration not stated) the growth was 45%.
With COC(=O)C12CC(NC(=O)c3csc([C@@H](C[C@H](C(C)C)N(C)C(=O)[C@@H](NC(=O)[C@H]4CCCCN4C)C(C)C)OC(C)=O)n3)(C1)C2 the growth was -60.1% (active).
Molecule CC1CN1CCCCN1CC1C (configuration not stated) has a growth of 115%.
CC(=O)O[C@H](C[C@H](C(C)C)N(C)C(=O)[C@@H](NC(=O)[C@H]1CCCCN1C)C(C)C)c1nc(C(=O)NC2CCC(C(=O)O)CC2)cs1 (some centres not stated) gave a growth of 32.6%.
For CC[C@H](C)[C@@H]([C@@H](CC(=O)N1CCC[C@H]1[C@H](OC)[C@@H](C)C(=O)N[C@H](C)[C@@H](O)c1ccccc1)OC)N(C)C(=O)[C@@H](NC(=O)[C@@H](NC)C(C)C)C(C)C, the growth was -72.1% (active).
CCNc1nc(Cl)nc(NCC)n1 was tested, and the growth was 102%.
Work on CCOP(=O)(NC[C@H]1O[C@](O)(CO)[C@@H](O)[C@@H]1O)OCC yielded a growth of 102%.
With CCCc1cc(O)c2c3c(c(=O)oc2c1)CN(C)CC3 the growth was 21%.
CCCCN1CCCC[C@@H]1C(=O)N[C@H](C(=O)N(C)[C@H](CCc1nc(C(=O)N[C@@H](Cc2ccccc2)C[C@H](C)C(=O)OC)cs1)C(C)C)[C@@H](C)CC was tested, and the growth was 22.3%.
With O=C([O][Hg][CH2]C1COCC([CH2][Hg][O]C(=O)c2ccccc2)O1)c1ccccc1 (configuration not stated) the growth was -23.1% (active).
In the case of CN[C@]1(c2ccccc2Cl)CCCC[C@H]1NCCCN1CCN(C)CC1, the growth is reported as 108%.
Cn1cc(-c2csc(-c3cn(CCN4CCOCC4)c4ccc(F)cc34)n2)c2cccnc21 gave a growth of 15.9%.
CC(C)CCC1(CCCl)C(=O)NC(=O)NC1=O was tested, and the growth was 110%.
With O=C(CCCC1CCCCC1)OCC(Cl)(Cl)Cl the growth was 101%.
In the case of COC(=O)CC12CC(NC(=O)c3csc([C@@H](C[C@H](C(C)C)N(C)C(=O)[C@@H](NC(=O)[C@H]4CCCCN4C)C(C)C)OC(C)=O)n3)(C1)C2, the growth is reported as -54.7% (active).
C#Cc1ccc2c(c1)C(c1ccccc1)=NCC(=O)N2C gave a growth of 15.8%.
In the case of COc1cccc2c1c(C(=O)C(=O)Nc1ccn[nH]1)cn2Cc1ccc(F)cc1, the growth is reported as 103%.
Work on Clc1cccc(Cl)c1Cl yielded a growth of 122%.
Molecule O=c1[nH]cc(N(CCCl)CCCl)c(=O)[nH]1 has a growth of 81%.
In the case of CC(C)(N)Cc1ccccc1, the growth is reported as 116%.
